# RXFP1 antag: antagonists of human relaxin receptor RXFP1 | Q9HBX9 | activity change, negative = inhibition, % at 57.5 µM | actives 0.59% (n = 350,000) | HEK293-RXFP1, relaxin-stimulated cAMP HTRF, 30 min; active compounds read low;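 active = activity change of -60% or lower, but not beyond a set lower limit; inconclusive = change between -60% and -40%, or beyond the set limit; inactive = change above -40%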; also: % is scaled to controls: 0 for no effect and ±100 for the full control effect
# Target sequence (Q9HBX9 whole entry, looked up): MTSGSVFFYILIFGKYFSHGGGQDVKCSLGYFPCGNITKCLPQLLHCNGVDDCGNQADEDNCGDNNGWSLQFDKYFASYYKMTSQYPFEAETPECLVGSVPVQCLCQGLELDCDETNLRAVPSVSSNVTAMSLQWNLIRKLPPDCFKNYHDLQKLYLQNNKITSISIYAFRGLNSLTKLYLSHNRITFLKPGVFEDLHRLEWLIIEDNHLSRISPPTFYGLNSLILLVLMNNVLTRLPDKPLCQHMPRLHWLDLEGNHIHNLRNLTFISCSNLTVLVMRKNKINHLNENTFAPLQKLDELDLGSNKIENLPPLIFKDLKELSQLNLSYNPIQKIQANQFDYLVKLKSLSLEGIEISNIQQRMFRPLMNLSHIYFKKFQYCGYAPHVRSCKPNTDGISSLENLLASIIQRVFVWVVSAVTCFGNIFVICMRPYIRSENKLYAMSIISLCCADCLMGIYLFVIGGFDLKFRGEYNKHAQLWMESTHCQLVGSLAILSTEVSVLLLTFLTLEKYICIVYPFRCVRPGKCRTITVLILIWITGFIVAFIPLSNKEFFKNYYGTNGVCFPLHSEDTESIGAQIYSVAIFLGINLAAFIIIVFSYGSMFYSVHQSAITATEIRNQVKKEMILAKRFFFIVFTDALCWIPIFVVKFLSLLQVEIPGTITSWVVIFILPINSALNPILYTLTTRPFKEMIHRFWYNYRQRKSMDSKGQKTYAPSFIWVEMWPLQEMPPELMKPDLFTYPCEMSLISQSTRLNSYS
# Akt phos inh: Akt phosphorylation inhibition; Neuro2A IGF-stimulated pAkt S473 HTRF, 20 min; active compounds read low; activity change, % for hits at 50 µM; actives 0.32% (n = 360,000); AID 651550; in the data active = activity change below about -80%; inconclusive = mostly about -51% to -80%; also: % is scaled to controls: 0 for no effect and ±100 for the full control effect
#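 Neuro2A cells (4,500/well, DMEM with 0.5% FBS) were treated with compound at a single 50 µM final concentration, stimulated with 6 nM IGF for 20 min at 37 °C, and lysed. Phospho-Akt Ser473 was read by HTRF as 665/615 ratio ×10^4.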
# gsp antag: gsp mutant antagonism | gsp-mutant cells, cAMP HTRF, 30 min | Potency, µM (doses to about 76.9 µM), for inactives: at the top dose activity change, negative = inhibition, usual class: inhibitors | actives 0.4% (n = 340,000); calls by dose curve; cell line not stated here;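 also: intracellular cAMP measured with PDE inhibitor Ro 20-1724 present during compound exposure; potency is read from the fitted curve at half-maximal effect; % is scaled to controls: 0 for no effect and ±100 for the full control effect; nearly all actives have a fitted effect of over 65% in size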
#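 G418-selected cells were plated in DMEM/10% FBS for 16-24 h at 37C, then treated with compounds plus the PDE inhibitor […] (300 uM solution added) for 30 min at 37C. Intracellular cAMP was measured by HTRF after 30 min lysis at room temperature.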
# TSHR antagonist: human thyrotropin receptor antagonism; activity change, negative = inhibition, % at 11.5 µM; TSHR-expressing cells, TSH-stimulated cAMP HTRF, 2 h; active compounds read low; actives 0.2% (n = 330,000); P16473; AID 504810;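 active = activity change below a set negative limit, meaning inhibition stronger than a set level, cut at about -70% in these data; inconclusive = activity change between two set negative limits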; also: % is scaled to controls: 0 for no effect and ±100 for the full control effect
#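 TSHR-expressing cells were treated with compounds, then stimulated with TSH at EC80 (4nM final) for 2 hours at 37 deg C. Cellular cAMP was measured by HTRF competition between lysate cAMP and cAMP-d2 for a cryptate-labelled anti-cAMP antibody.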
# gsp ag: agonists of gsp mutant (McCune-Albright syndrome). gsp mutant cells, cAMP HTRF, 30 min. Potency, µM (highest dose often 76.9 µM), for inactives: at the top dose activation (cAMP increase), most hits filed as activators. actives 0.13% (n = 340,000). AID 624287; active = well fitted activation curve with a large enough effect; inconclusive = small, poorly fitted or top-dose-only effect, or another doubt; inactive = no such curve, though single readings can be large or run the other way; cell line not stated here;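 also: phosphodiesterase inhibitor Ro 20-1724 added with compounds to block cAMP breakdown; potency is read from the fitted curve at half-maximal effect; nearly all actives have a fitted effect of over 60% in size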
#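 Cells in DMEM/10% FBS with G418 were pretreated with compounds in DMSO plus […] (300 uM stock) for 30 min at 37C. cAMP was measured by HTRF (cAMP-d2 plus anti-cAMP antibody-K) after 30 min at room temperature.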
# RXFP1 agonist: RXFP1 (human) receptor agonism | Q9HBX9 | HEK293T-RXFP1 cAMP TR-FRET, 30 min; response scale: percent of porcine relaxin response, buffer zero | Potency, µM (doses to about 57.5 µM), for the others: at the highest dose activation, usual class: activators | actives 0.3% (n = 370,000); active = well fitted activation curve with a large enough effect; inconclusive = small, poorly fitted or top-dose-only effect; also: potency is read from the fitted curve at half-maximal effect; % is scaled to controls: 0 for no effect and ±100 for the full control effect; nearly all actives have a fitted effect of over 60% in size
#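 cAMP rise read by TR-FRET after 30 min, 37C compound exposure (up to 58 uM) in RXFP1-transfected HEK293 cells with Ro 20174 present. EC50 from Hill-equation fits, with 29 nM porcine relaxin as 100% and buffer as basal.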
# An asterisk follows results filed as active; i = inactive; ? = inconclusive; / = no result given; [ ] = remark or other dose. Most compounds without a hit are left out; they make up all but 1.3% or so of the library.
SMILES,RXFP1 antag,Akt phos inh,gsp antag,TSHR antagonist,gsp ag,RXFP1 agonist
CCCCS(=O)(=O)NC1=NCN(CCOC(=O)c2ccccc2)CN1,-14.5,-102.6%*,4.7%,/,-1.1%,/
Cc1cc(NC(=O)c2cccs2)ncc1NC(=O)C(C)C,-2.4,i,-0.4%,8.6,-3.9%[15.4 µM],0.4%
CCc1ccc(NC(=O)CSc2nc3c(c(=O)n(C)c(=O)n3C)n2C)cc1,-4.1,i,4.1%,2.4,-37.5%,4.8%
Cc1nc(-c2cccc(NC(=O)c3ccc(-n4nccc4C)cc3)c2)cs1,-25.0,i,?,-72.1*,-52.6%,-0.4%
CC(C)(C)OC(=O)N[C@@H](Cc1ccccc1)c1nnc(S(=O)(=O)Cc2cccc(F)c2)o1,-119.0*,i,9.7%,?,5.6%,0.6%
CCOc1cccc(C2/C(=C(/O)c3ccc4c(c3)CC(C)O4)C(=O)C(=O)N2CCN2CCOCC2)c1 (stereo unspecified),14.2,i,5.4%,-2.0,?,?
Nc1nc2ccccc2n1Cc1ccc(F)cc1,-6.6,/,/,/,/,/
Cc1nc(SCC(=O)N2CCOCC2)c2c(C)c(C)sc2n1,7.6,i,-0.2%,-7.6,-10.8%,9.8%
CC1(C(=O)NCc2cccs2)Cc2c(-c3cccc(C(F)(F)F)c3)ccnc2O1 (stereo unspecified),/,i,/,/,/,/
COc1cc(CNCCO)cc(Br)c1OCc1ccccc1Cl,-75.9*,i,25.3%,2.9,-13.4%,-0.4%
COc1cc(/C=C2\CCC/C(=C\c3ccc(O)c(OC)c3)C2=O)ccc1O,-68.8*,i,?,-13.9,-26.3%,-0.3%
NC(=O)C1CCN(c2nc(-c3cccc([N+](=O)[O-])c3)cs2)CC1,/,/,/,-7.0,/,/
CC(C)CN(C(=O)CSc1ncnc2ccccc12)C1CCS(=O)(=O)C1 (stereo unspecified),3.1,i,-14.4%,2.3,-3.9%,6.4%
COC(=O)c1sc(-c2cccs2)cc1NC(=O)/C=C/C(=O)O,?,i,22.4µM*,-24.0,?,14.8%
Cc1ccc(OCC(=O)NC2CC(C)(C)NC(C)(C)C2)cc1C,-82.0*,i,2.4%,4.6,-36.2%,-2.0%
CC1CC(=O)N(CC(=O)Nc2cccc(F)c2)c2ccccc2S1(=O)=O (stereo unspecified),5.3,i,-12.4%,21.4,-19.6%,0.5%
O=C(CC1Sc2ccccc2NC1=O)NNc1cccc(Cl)c1Cl (stereo unspecified),-12.9,i,-13.6%,/,10.0%,/
CCCc1ccccc1OCCNS(=O)(=O)c1cc2c(cc1C)OCC(=O)N2,-61.5*,i,-23.6%,0.3,2.1%[15.4 µM],3.5%
O=C(CCCn1c(=S)[nH]c2cc3c(cc2c1=O)OCO3)NCc1cccc(Cl)c1,-102.8*,/,-2.6%,-2.9,10.8%,?
CC(C)c1ccccc1NC(=S)NC(=O)C1CCCCC1,-65.4*,i,-3.6%,/,?,/
COc1cccc(OC)c1C(=O)Nc1ccc2c(c1)N(S(=O)(=O)c1cccs1)CCC2,-4.2,i,-24.3%,-112.0*,20.9%,-0.4%
COc1ccccc1CC(=O)Nc1ccc(-c2nnc(-c3ccco3)o2)cc1,-5.8,i,?,-9.9,-21.8%,2.5%
COc1cccc(OC)c1C(=O)Nc1sc2c(c1C#N)CCC2,-3.1,i,-3.8%,-118.4*,24.5%[15.4 µM],0.2%
Cc1c(N2CCCC2)cc2c(c1N)C(C)(C)CC2(C)C,-70.7*,i,-6.5%,-19.4,-9.1%[15.4 µM],3.5%
C/C(=N\NC(=O)c1nn(C)c(C)c1Br)c1ccc(NC(=O)C2CCCC2)cc1,1.3,i,4.5%,0.0,-4.2%,-0.1%
SMILES,RXFP1 antag,Akt phos inh,gsp antag,TSHR antagonist,gsp ag,RXFP1 agonist
Cc1ccc(C)c(-n2nnnc2SCC(=O)NNC(=O)c2ccco2)c1,10.4,i,-1.7%,-13.5,-47.5%,1.0%
CCOC(=O)C1=C(C)OC(N)=C(C#N)C1C1CCCCC1 (stereo unspecified),-14.9,-117.7%*,-1.7%,-9.7,-22.5%,1.8%
O=C(O)C1CSC2(c3ccc(Br)cc3)CCC(=O)N12 (stereo unspecified),-7.5,i,/,2.2,-21.4%[15.4 µM],-1.1%
CSc1ncnc2c1ncn2CCCNCc1ccc2c(c1)OCO2,-7.8,i,/,/,?,/
O=C(Cc1ccccc1)NCCC1=CCCCC1,-1.3,i,8.7%,4.1,-22.9%,0.7%
Oc1ccc(-c2csc(Nc3ncccn3)n2)c(O)c1,-3.8,i,4.0%,5.4,-8.6%[15.4 µM],0.4%
C=CCOc1c(Br)cc(CNc2ccc(NC(=O)CCC)cc2)cc1OCC,-25.5,-100.4%*,-10.7%,-9.5,-22.1%,1.4%
COc1cccc(-c2nnc(SCC(=O)N3CCCc4ccccc43)o2)c1,-3.0,i,-7.0%,16.3,?,-0.8%
CCOC(=O)c1ccccc1NC(=O)Cn1cnc2c1c(=O)n(C)c(=O)n2C,1.3,/,12.7%,2.5,28.2µM*,4.1%
O=C(CSc1nnc(-c2ccccn2)n1Cc1ccco1)c1ccc(Cl)cc1,-10.5,-109.8%*,-4.5%,9.4,0.9%,3.9%
CCOc1cc(C=NN2CCCCCC2)ccc1O,-11.6,i,1.9%,/,1.0%[15.4 µM],/
COc1ccccc1NC(=O)CSc1nc2c(oc3ccccc32)c(=O)n1Cc1ccco1,/,/,/,/,/,-0.9%
CN(Cc1ccn[nH]1)C(=O)C1CCC(=O)N(Cc2cccc(C(F)(F)F)c2)C1 (stereo unspecified),-1.2,/,-1.7%,-1.4,-9.9%,2.3%
Cn1cc(S(=O)(=O)c2ccccc2)c(=O)c2cc(F)c(N3CCCCCC3)cc21,-35.7,/,/,/,/,8.7%
CCCSc1cc(N2CCN(C)CC2)nc(-c2ccc(OC)cc2)n1,-34.4,-88.6%*,4.6%,-1.2,-3.5%,-0.7%
O=S(=O)(Nc1cccc(-c2ccc(N3CCCCCC3)nn2)c1)c1ccccc1Cl,-20.9,i,28.2µM*,-16.3,?,-0.4%
CC[C@@H](C)[C@H](NC(=O)OC(C)(C)C)c1nnc(S(=O)(=O)Cc2cc(C)ccc2C)o1,?,-127.2%*,15.5%,?,19.1%,-0.1%
Cc1ccc(N(CCC#N)C(=O)CSc2nc3ccccc3c(=O)[nH]2)cc1,-3.3,i,50.1µM*,-8.0,-7.5%,4.1%
C[C@H](NC(=O)c1nc[nH]c1C(=O)N1CCNCC1)C(=O)OC(C)(C)C,/,i,13.7%,-4.1,/,-0.1%
Cc1nnc(Nc2ccc(S(N)(=O)=O)cc2)c2ccccc12,35.1,i,22.7%,14.8,?,25.1µM*
